This passage reports log2 fold change results from the supplement of paper PMC10849652.

Of roughly 7,900 targets only a part is listed; those with a hit were picked by preference. About 0.6% of all pairs of compound and target were hits.

Sequence of UniProt O15066 (O15066 whole entry, looked up): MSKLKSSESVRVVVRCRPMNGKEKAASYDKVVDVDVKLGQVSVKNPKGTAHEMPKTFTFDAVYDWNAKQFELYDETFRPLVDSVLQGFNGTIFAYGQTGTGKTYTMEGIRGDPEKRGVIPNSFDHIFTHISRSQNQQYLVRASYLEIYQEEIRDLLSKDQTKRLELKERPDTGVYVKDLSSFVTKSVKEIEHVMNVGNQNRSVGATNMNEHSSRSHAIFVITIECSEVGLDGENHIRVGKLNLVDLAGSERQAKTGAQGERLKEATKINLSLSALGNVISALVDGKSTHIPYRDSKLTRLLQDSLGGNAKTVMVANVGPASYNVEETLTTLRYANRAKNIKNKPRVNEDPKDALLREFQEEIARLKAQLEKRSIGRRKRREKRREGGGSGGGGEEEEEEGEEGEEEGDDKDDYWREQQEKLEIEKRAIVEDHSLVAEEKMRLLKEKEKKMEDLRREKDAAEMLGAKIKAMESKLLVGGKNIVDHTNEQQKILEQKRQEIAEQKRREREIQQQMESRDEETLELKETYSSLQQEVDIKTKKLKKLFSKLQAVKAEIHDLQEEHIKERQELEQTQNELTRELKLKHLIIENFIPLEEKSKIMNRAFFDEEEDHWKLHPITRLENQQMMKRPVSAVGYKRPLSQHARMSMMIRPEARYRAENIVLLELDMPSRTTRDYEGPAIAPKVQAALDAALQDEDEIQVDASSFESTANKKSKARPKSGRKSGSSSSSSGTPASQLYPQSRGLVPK
Sequence of UniProt Q93074 (Q93074 whole entry, looked up): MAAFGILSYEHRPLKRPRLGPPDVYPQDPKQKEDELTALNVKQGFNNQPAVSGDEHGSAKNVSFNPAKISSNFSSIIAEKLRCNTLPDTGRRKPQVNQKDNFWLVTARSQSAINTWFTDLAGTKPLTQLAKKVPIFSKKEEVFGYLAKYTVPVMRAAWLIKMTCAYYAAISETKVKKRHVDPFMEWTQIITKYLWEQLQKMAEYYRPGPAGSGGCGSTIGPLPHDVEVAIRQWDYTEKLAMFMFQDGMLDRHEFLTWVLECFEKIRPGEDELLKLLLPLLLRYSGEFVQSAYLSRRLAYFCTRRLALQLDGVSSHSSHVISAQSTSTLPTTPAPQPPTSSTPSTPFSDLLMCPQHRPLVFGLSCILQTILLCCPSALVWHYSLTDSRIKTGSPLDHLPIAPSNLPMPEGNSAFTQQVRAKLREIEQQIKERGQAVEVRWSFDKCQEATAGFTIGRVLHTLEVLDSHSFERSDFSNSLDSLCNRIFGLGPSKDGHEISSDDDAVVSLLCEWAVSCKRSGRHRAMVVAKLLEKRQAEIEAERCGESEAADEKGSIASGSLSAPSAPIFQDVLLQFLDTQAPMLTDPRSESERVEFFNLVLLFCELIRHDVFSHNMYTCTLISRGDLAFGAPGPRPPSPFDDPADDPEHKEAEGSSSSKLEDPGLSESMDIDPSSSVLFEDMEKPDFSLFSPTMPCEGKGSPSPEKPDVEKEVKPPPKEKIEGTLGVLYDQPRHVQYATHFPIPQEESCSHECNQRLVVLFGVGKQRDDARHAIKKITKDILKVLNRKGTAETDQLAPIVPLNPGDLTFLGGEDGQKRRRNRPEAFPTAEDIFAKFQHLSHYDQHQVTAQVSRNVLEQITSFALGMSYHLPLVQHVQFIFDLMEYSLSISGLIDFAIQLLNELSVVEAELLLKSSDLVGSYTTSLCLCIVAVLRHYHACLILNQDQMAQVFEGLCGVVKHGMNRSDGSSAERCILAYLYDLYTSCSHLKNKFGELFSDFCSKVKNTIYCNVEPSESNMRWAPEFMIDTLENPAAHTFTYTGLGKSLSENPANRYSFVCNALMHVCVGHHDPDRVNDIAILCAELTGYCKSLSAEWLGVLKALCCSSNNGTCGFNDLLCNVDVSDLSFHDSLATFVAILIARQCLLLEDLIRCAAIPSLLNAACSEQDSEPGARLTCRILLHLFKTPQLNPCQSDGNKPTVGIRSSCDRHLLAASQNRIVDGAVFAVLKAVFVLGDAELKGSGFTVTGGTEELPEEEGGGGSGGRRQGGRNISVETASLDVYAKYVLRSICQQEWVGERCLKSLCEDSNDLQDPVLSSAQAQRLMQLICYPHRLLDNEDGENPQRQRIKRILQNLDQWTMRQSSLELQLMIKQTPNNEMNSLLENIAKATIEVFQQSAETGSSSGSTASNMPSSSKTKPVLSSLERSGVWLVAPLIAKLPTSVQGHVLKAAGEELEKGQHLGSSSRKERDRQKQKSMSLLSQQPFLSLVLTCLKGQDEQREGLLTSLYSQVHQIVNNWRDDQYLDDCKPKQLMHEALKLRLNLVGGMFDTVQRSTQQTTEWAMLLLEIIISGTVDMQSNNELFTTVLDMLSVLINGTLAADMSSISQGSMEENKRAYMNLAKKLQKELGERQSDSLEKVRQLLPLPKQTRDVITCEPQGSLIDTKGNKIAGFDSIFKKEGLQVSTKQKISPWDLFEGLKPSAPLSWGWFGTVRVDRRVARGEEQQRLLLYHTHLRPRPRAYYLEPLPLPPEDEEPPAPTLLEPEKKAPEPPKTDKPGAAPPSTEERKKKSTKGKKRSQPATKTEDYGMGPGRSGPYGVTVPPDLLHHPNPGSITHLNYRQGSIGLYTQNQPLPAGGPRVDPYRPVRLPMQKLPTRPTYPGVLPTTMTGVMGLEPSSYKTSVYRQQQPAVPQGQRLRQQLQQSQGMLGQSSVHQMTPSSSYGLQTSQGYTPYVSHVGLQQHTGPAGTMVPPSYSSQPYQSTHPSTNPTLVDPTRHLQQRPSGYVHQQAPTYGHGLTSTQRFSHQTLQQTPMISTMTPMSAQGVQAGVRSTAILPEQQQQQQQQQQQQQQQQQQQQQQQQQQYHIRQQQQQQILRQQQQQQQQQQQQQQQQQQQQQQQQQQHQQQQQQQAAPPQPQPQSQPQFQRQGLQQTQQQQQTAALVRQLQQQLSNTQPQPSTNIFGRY
Sequence of UniProt Q8TDD5 (Q8TDD5 whole entry, looked up): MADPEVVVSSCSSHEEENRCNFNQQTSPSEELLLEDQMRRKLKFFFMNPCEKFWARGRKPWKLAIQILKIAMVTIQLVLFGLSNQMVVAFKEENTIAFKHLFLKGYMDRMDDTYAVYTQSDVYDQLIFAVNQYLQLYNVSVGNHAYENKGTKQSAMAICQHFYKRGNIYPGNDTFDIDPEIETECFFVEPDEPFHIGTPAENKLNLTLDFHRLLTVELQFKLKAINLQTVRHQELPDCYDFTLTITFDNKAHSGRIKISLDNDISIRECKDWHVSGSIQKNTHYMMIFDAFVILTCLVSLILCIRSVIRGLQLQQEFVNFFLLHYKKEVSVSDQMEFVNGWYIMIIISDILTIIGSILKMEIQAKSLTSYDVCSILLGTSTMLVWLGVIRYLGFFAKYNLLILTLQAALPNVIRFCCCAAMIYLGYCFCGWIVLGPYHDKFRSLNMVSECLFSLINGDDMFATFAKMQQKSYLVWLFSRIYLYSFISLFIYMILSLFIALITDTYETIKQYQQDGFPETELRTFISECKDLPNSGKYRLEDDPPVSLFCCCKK
Sequence of UniProt Q16539 (Q16539 whole entry, looked up): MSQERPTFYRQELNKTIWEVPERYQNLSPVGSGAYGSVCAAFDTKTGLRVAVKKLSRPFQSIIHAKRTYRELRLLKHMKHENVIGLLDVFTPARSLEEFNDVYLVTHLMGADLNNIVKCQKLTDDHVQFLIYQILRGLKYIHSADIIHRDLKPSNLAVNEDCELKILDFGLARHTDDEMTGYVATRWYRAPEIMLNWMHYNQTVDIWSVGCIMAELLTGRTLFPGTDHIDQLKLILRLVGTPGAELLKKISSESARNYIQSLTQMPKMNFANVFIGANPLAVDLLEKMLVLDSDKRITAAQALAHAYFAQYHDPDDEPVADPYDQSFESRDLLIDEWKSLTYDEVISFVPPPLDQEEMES
Sequence of UniProt Q96LU5 (Q96LU5 whole entry, looked up): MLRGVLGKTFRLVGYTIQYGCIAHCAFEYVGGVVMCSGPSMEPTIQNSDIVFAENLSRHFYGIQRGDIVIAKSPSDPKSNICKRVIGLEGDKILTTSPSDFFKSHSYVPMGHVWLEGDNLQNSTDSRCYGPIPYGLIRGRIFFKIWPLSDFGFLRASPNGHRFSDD
Sequence of UniProt P43361 (P43361 whole entry, looked up): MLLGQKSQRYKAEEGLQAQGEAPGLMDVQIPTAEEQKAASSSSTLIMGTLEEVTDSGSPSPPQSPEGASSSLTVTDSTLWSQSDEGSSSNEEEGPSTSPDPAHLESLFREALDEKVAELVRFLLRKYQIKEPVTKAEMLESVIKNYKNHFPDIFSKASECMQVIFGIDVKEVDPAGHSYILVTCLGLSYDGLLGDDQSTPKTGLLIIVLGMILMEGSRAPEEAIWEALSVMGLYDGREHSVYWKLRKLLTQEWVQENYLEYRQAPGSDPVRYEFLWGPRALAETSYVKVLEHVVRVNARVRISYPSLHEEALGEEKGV
Sequence of UniProt O95279 (O95279 whole entry, looked up): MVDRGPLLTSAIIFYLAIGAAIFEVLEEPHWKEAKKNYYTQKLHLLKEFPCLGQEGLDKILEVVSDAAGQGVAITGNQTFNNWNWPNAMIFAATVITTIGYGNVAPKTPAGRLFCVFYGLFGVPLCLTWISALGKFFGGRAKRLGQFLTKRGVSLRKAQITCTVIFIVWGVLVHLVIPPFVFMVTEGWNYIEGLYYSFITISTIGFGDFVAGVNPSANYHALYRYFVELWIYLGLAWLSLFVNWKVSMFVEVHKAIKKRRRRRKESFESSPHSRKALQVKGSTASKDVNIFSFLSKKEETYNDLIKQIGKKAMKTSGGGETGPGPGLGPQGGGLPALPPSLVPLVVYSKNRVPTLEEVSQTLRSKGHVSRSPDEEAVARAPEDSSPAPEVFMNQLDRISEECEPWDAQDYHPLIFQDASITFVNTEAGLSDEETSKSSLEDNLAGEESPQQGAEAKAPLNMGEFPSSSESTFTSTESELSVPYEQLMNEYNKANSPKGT
Sequence of UniProt Q9BQD3 (Q9BQD3 whole entry, looked up): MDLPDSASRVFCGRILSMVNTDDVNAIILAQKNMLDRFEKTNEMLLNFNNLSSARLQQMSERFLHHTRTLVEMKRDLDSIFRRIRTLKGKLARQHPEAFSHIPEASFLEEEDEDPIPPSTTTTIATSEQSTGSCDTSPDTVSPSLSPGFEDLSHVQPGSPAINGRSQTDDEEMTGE

Compound in the first assay: CCn1c(C(=O)N(C2CC2)C2CC2)cc2c3c(ncn3C)c(Nc3cc(C)n(C)n3)nc21
Put plainly: log2 fold change, soluble protein after heating vs DMSO (PISA); higher = thermal stabilisation; K562 cells, 10 uM, 30 min; active = over 0.2 and 3.5 SD of the protein, either way, in both replicates (recomputed). The essentials: (§1)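 K562 cells at 2×10^6 cells/mL were given 10 μM compound for 30 min. Aliquots then went through 3 min of heating across 48°C-58°C, were pooled, and were extracted in PBS with 0.5% NP-40 at 4°C, and the supernatant after 21,000xg for 90 min was quantified by TMTpro 16plex LC-MS/MS with channel sums equalised. Thermal stability relative to control samples, from duplicates, is given as log2 fold change.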
For KCNK5 (UniProt O95279), the log2 fold change was 0.004 (inactive).

As for IL27RA (UniProt Q6UWB1), the log2 fold change was -0.066 (inactive).

Turning to MED12 isoform 2 (UniProt Q93074), the log2 fold change was 0.083 (inactive).

In the case of MCM10 (UniProt Q7L590), the log2 fold change is 0.069 (inactive).

Consider KXD1 (UniProt Q9BQD3), for which the log2 fold change was -0.033 (inactive).

With MCOLN3 (UniProt Q8TDD5), the log2 fold change was -0.132 (inactive).

As for MASTL (UniProt Q96GX5), the log2 fold change was -0.048 (inactive).

Consider ING5 (UniProt Q8WYH8), for which the log2 fold change is -0.046 (inactive).

Take MAPK14 (UniProt Q16539): the log2 fold change is 0.088 (inactive).

Regarding MAP4 isoform 5 (UniProt P27816), the log2 fold change is -0.03 (inactive).

IMMP1L (UniProt Q96LU5): the log2 fold change was -0.031 (inactive).

Compound in a further assay: CCn1cc(-c2ccnc3[nH]c(-c4cccc(CN(C)C)c4)cc23)c(-c2ccc(NC(=O)N(C)C)cc2)n1
Described as above. The essentials:
as §1
For the target LRBA, A0A494BZW2, the log2 fold change is -0.039 (inactive).

Take KIZ (UniProt Q2M2Z5): the log2 fold change was -0.202 (inactive).

Regarding MFSD1 isoform 6 (UniProt Q9H3U5), the log2 fold change was -0.069 (inactive).

As to LENG8 (UniProt Q96PV6), the log2 fold change was 0.073 (inactive).

With MFSD8 (UniProt Q8NHS3), the log2 fold change is -0.012 (inactive).

On to KMT2C isoform 3 (UniProt Q8NEZ4), for which the log2 fold change is 0.031 (inactive).

For MELK (UniProt Q14680), the log2 fold change was -0.114 (inactive).

For the target IP6K1 (UniProt Q92551), the log2 fold change was 0.028 (inactive).

For MED25 isoform 3 (UniProt Q71SY5), the log2 fold change is -0.203 (inactive).

As for MBLAC1 (UniProt A4D2B0), the log2 fold change is -0.01 (inactive).

Take KIF3B (UniProt O15066): the log2 fold change was 0.159 (inactive).

With MAGEA8 (UniProt P43361), the log2 fold change is 0.252 (inactive).

Consider MED17 (UniProt Q9NVC6), for which the log2 fold change was 0.08 (inactive).

As for MFSD11 (UniProt O43934), the log2 fold change is 0.021 (inactive).

Consider KCNK5 (UniProt O95279), for which the log2 fold change is 0.047 (inactive).

Take MED12 isoform 2 (UniProt Q93074): the log2 fold change was 0.086 (inactive).

Turning to MCM10 (UniProt Q7L590), the log2 fold change was -0.037 (inactive).

Consider KXD1 (UniProt Q9BQD3), for which the log2 fold change was 0.041 (inactive).

Turning to MCOLN3 (UniProt Q8TDD5), the log2 fold change is 0.027 (inactive).

Turning to MAPK14 (UniProt Q16539), the log2 fold change was 0.03 (inactive).

Compound in another assay: CN(C)CC(=O)Nc1ccc2[nH]c(=O)c3ccccc3c2c1
The description is as above. The essentials: as §1
As to MED22 (UniProt Q15528), the log2 fold change was -0.019 (inactive).

Turning to LRFN1 (UniProt Q9P244), the log2 fold change is 0.134 (inactive).

For the target ILRUN (UniProt Q9H6K1), the log2 fold change is 0.016 (inactive).

MFSD1 isoform 6 (UniProt Q9H3U5): the log2 fold change is -0.025 (inactive).

On to MAN2B2 (UniProt Q9Y2E5), for which the log2 fold change is -0.019 (inactive).

For LENG8 (UniProt Q96PV6), the log2 fold change is 0.065 (inactive).

As to MFSD8 (UniProt Q8NHS3), the log2 fold change is -0.061 (inactive).

In the case of LUM (UniProt P51884), the log2 fold change was -0.167 (inactive).

Consider ITPRID2 (UniProt P28290), for which the log2 fold change is -0.106 (inactive).

On to METAP1D (UniProt Q6UB28), for which the log2 fold change is -0.065 (inactive).

On to MED8 isoform 2 (UniProt Q96G25), for which the log2 fold change is -0.075 (inactive).

In the case of MARK2 (UniProt E9PC69), the log2 fold change is -0.028 (inactive).

On to KMT2C isoform 3 (UniProt Q8NEZ4), for which the log2 fold change is 0 (inactive).

As for MED25 isoform 3 (UniProt Q71SY5), the log2 fold change was 0.096 (inactive).

As for MBLAC1 (UniProt A4D2B0), the log2 fold change was 0.105 (inactive).

On to KIF3B (UniProt O15066), for which the log2 fold change was -0.078 (inactive).

On to ITM2B (UniProt Q9Y287), for which the log2 fold change is -0.036 (inactive).

In the case of MAGEA8 (UniProt P43361), the log2 fold change was -0.003 (inactive).

MED17 (UniProt Q9NVC6): the log2 fold change was 0.037 (inactive).

With LPGAT1 (UniProt Q92604), the log2 fold change was 0.051 (inactive).

MFSD11 (UniProt O43934): the log2 fold change is 0.017 (inactive).

As for IL27RA (UniProt Q6UWB1), the log2 fold change was -0.098 (inactive).

For MCM10 (UniProt Q7L590), the log2 fold change was -0.023 (inactive).

Take KXD1 (UniProt Q9BQD3): the log2 fold change is 0.062 (inactive).

Take MASTL (UniProt Q96GX5): the log2 fold change was -0.143 (inactive).

In the case of MAPK14 (UniProt Q16539), the log2 fold change was 0.052 (inactive).

Regarding IMMP1L (UniProt Q96LU5), the log2 fold change was 0.017 (inactive).

Compound in the next assay: CN(CCOC1=CC=C(C=C1)C[C@H]2C(=O)NC(=O)S2)C3=CC=CC=N3 (racemic) [rosiglitazone]
The description is as above. The essentials: as §1
As for LRBA, A0A494BZW2, the log2 fold change is 0.011 (inactive).

On to MED22 (UniProt Q15528), for which the log2 fold change was 0.076 (inactive).

Consider LRFN1 (UniProt Q9P244), for which the log2 fold change was 0.006 (inactive).

On to ILRUN (UniProt Q9H6K1), for which the log2 fold change is -0.019 (inactive).

Turning to MFSD1 isoform 6 (UniProt Q9H3U5), the log2 fold change is -0.016 (inactive).

Turning to MAN2B2 (UniProt Q9Y2E5), the log2 fold change was -0.052 (inactive).

Consider LENG8 (UniProt Q96PV6), for which the log2 fold change is 0.017 (inactive).

For MFSD8 (UniProt Q8NHS3), the log2 fold change is -0.139 (inactive).

Regarding METAP1D (UniProt Q6UB28), the log2 fold change was 0.013 (inactive).

In the case of MED8 isoform 2 (UniProt Q96G25), the log2 fold change was 0.007 (inactive).

Regarding MARK2 (UniProt E9PC69), the log2 fold change was -0.014 (inactive).

Take KMT2C isoform 3 (UniProt Q8NEZ4): the log2 fold change was 0.009 (inactive).

With MELK (UniProt Q14680), the log2 fold change is -0.003 (inactive).

As for IP6K1 (UniProt Q92551), the log2 fold change was 0.091 (inactive).

On to MED25 isoform 3 (UniProt Q71SY5), for which the log2 fold change is 0.018 (inactive).

With MBLAC1 (UniProt A4D2B0), the log2 fold change was -0.024 (inactive).

In the case of KIF3B (UniProt O15066), the log2 fold change was 0.106 (inactive).

As for ILF3 (UniProt Q12906), the log2 fold change was -0.082 (inactive).

ITM2B (UniProt Q9Y287): the log2 fold change was 0.057 (inactive).

Take MAGEA8 (UniProt P43361): the log2 fold change was 0.036 (inactive).

For LPGAT1 (UniProt Q92604), the log2 fold change is 0.012 (inactive).

Regarding MFSD11 (UniProt O43934), the log2 fold change was -0.006 (inactive).

As to MAP4K2 (UniProt Q12851), the log2 fold change was 0.066 (inactive).

KCNK5 (UniProt O95279): the log2 fold change is 0.179 (inactive).

In the case of IL27RA (UniProt Q6UWB1), the log2 fold change was -0.093 (inactive).

For MED12 isoform 2 (UniProt Q93074), the log2 fold change was 0.074 (inactive).

With MCM10 (UniProt Q7L590), the log2 fold change is -0.164 (inactive).

MARCHF3 (UniProt Q86UD3): the log2 fold change was 0.093 (inactive).

As for KXD1 (UniProt Q9BQD3), the log2 fold change was 0.047 (inactive).

On to MCOLN3 (UniProt Q8TDD5), for which the log2 fold change is 0.128 (inactive).

Turning to MASTL (UniProt Q96GX5), the log2 fold change was -0.006 (inactive).

With MAPK14 (UniProt Q16539), the log2 fold change is 0.067 (inactive).

With MAP4 isoform 5 (UniProt P27816), the log2 fold change was 0.008 (inactive).

In the case of IMMP1L (UniProt Q96LU5), the log2 fold change is -0.003 (inactive).
